Results on 78 compounds are retold here after PubChem BioAssay AID743446 (Broad Institute, 2014).

A short description of the test: viability loss in HEK293 cells – cell-based, plate reader, cherry-picked samples, cytotoxicity control, dose response (AID 743446). The following applies: hits give low values; at 26 µM unless noted.

Potency and affinity values are given separately. Unmarked numbers belong to inactive results. How the calls were made is not given here.

Consider `Cn1cccc1C(=O)OCC(=O)Nc1ccc2c(c1)OCCO2`, for which the max activity is -17.1%.
Consider `CCCCN(Cc1ccccc1)S(=O)(=O)c1cc2c(cc1Br)CC(C)N2C(C)=O` (stereo not drawn), for which the max activity is 18.2% [at 0.38 µM].
With `C[C@H](CO)N1C[C@H](C)[C@H](CN(C)C(=O)Nc2ccccc2)OCCCC[C@H](C)Oc2ccc(NC(=O)CCC(F)(F)F)cc2C1=O`, the max activity is -24.3% [at 0.195 µM].
For `Cc1ccc(-n2cc(CN(C)Cc3nccn3C)c(-c3cccc(C)c3)n2)cc1`, the max activity is 22.6% [at 1.6 µM].
Regarding `N#C[C@@H]1[C@H](c2ccc(C#Cc3cccc(F)c3)cc2)[C@@H](CO)N1C(=O)C1CC1`, the max activity is 10.4% [at 12 µM].
Take `CC(=O)c1ccc(NC(=O)c2noc3c2CCC3)cc1`: the max activity is 12.6% [at 0.1 µM].
Turning to `COc1ccc(-c2cc3nc(CCl)[nH]c(=O)c3s2)cc1`, the max activity is -60.9%.
Turning to `N#C[C@H]1[C@@H](c2ccc(C3=CCCCC3)cc2)[C@H](CO)N1C(=O)c1ccccn1`, the max activity was 74.4% [at 12 µM].
The value for `CCc1nc(Sc2nnnn2-c2ccccc2)c2c3c(sc2n1)CCCC3` was -13.3%; that for `O=C(c1cc(-c2ccccc2Cl)on1)N1CCCC1` was 27.2%; that for `O=C(Nc1ccc(NC(=O)c2ccco2)nc1)c1ccco1` was -22.6%.
The value for `C[C@H]1CCCCO[C@@H](CN(C)C(=O)Nc2ccc3c(c2)OCO3)[C@@H](C)CN([C@@H](C)CO)C(=O)c2cc(NC(=O)NC3CCCCC3)ccc2O1` was 26.2% [at 23.5 µM]; that for `C=CCn1c(SCC(=O)Nc2ncc(Cc3ccc(C)c(Cl)c3)s2)nnc1-c1ccncc1` was -6.05% [at 3 µM]; that for `Cc1ccccc1OCC(=O)Nc1cccc(C(=O)O)c1` was 6.54%.
For `O=C(Nc1nc2cc3c(cc2s1)OCO3)c1ccco1`, the max activity is 45.6% [at 0.05 µM].
In the case of `O=C(COc1ccc2ccccc2c1)Nc1nccs1`, the max activity was 38.6% [at 0.195 µM].
Consider `CCOC(=O)c1cn2nc(N3CCCC3)ccc2n1`, for which the max activity was -7.31% [at 6 µM].
Next, `COc1ccc(-c2cc(C(=O)Nc3cccc(O)c3)no2)cc1`: 75.5% [at 0.195 µM].
As for `Cc1ccc2nc(-c3ccc(NC(=O)COC(=O)c4ccco4)cc3)sc2c1`, the max activity was -11.7% [at 1.6 µM].
For the compound `Clc1ccc(-n2ncc3c(N4CCCC4)ncnc32)cc1`, the max activity is 13.4%.
For `Cc1ccccc1-c1ccc([C@H]2[C@@H](CO)N3CCCCN(S(=O)(=O)c4ccc(F)cc4)C[C@@H]23)cc1`, the max activity is -101%.
As to `O=C(Nc1ccc2c(c1)OCCO2)c1ccc(Cl)cc1Cl`, the max activity was -20.3% [at 3 µM].
For the compound `Cc1ccc(C(=O)CN2C(=O)c3ccccc3S2(=O)=O)cc1`, the max activity is 11.6% [at 3 µM].
Next, `CCCc1nc(SCC(=O)N2CCC(Cc3ccccc3)CC2)c2c(=O)n(C)c(=O)n(C)c2n1`: 11.8% [at 0.05 µM]; `c1ccc(-c2cn3c4c(sc3n2)CCCC4)cc1`: -19.5%; `O=C(O)c1cccc(Nc2ccnc(Nc3cccc(C(=O)O)c3)n2)c1`: -12.2% [at 0.05 µM].
In the case of `COC(=O)c1ccc(Nc2cc(C)nc3ccc(C)cc23)cc1`, the max activity was -31.7% [at 12 µM].
For `CCCCc1ccc(NC(=O)c2cnccn2)cc1`, the max activity was -14.3% [at 3 µM].
Next, `CC(C)Oc1ccc(CNC(=O)CC(c2ccccc2)c2cc(Cl)ccc2O)cc1` (stereo not drawn): 29.6% [at 0.8 µM].
As for `CN(C)S(=O)(=O)c1cccc(NC(=O)COc2ccccc2C(=O)Nc2ccccc2)c1`, the max activity was -34.1%.
For the compound `COc1cc(SC)ccc1C(=O)Nc1ccc(Cl)cn1`, the max activity was 19.7% [at 3 µM].
As for `C[C@H](CO)N1C[C@H](C)[C@@H](CN(C)S(=O)(=O)c2cccs2)Oc2c(cccc2N(C)C)C1=O`, the max activity is 11.4% [at 6 µM].
The value for `CC(=O)c1ccc(Nc2nc(-c3sc(C)nc3C)cs2)cc1` was -13.6%; that for `CN(C)c1ccc(C2NC(=O)c3ccccc3N2)cc1` (stereo not drawn) was 20.5% [at 0.1 µM].
As for `COC(=O)c1ccc2nc(-c3cccc(N)c3)cn2c1`, the max activity was 9.42% [at 0.195 µM].
For `Cc1cc(C(=O)CSc2nnc3ccccn23)c(C)n1-c1ccccc1`, the max activity is -21.9%.
Take `Cc1cc(C)n2c(Nc3ccc4c(c3)OCCO4)c(-c3cc4ccccc4o3)nc2n1`: the max activity is 52.8%.
The value for `CCOC(=O)c1cn2nc(N3CCCCC3)ccc2n1` was -14% [at 3 µM]; that for `Cc1ccccc1S(=O)(=O)N1[C@H](C#N)[C@H](c2ccc(C#CC3CCCCC3)cc2)[C@H]1CO` was 29.2% [at 3 µM]; that for `C[C@H]1CCCCO[C@@H](CN(C)C(=O)Nc2ccc(F)cc2)[C@@H](C)CN([C@@H](C)CO)C(=O)c2cc(NC(=O)C3CCCCC3)ccc2O1` was -14.5% [at 6 µM].
In the case of `O=C(Nc1nc2c(s1)CCCC2)C1COc2ccccc2O1` (stereo not drawn), the max activity is 55.6% [at 0.05 µM].
As for `COc1ccccc1C=NNC(=O)c1ccncc1`, the max activity was 20.7%.
With `CC(=O)N1CCc2cc(S(=O)(=O)C(C)CC(=O)NCc3ccco3)ccc21` (stereo not drawn), the max activity was -15.3% [at 6 µM].
Consider `C[C@@H]1CN([C@@H](C)CO)C(=O)c2cc(NS(C)(=O)=O)ccc2O[C@@H](C)CCCCO[C@@H]1CN(C)Cc1ccc(C(F)(F)F)cc1`, for which the max activity was -12.9% [at 0.1 µM].
With `COc1ccc2oc(C(=O)NCCc3ccccc3)c(C)c2c1`, the max activity is -55.4%.
Take `Cc1cccc(-n2ncc3c(N4CCOCC4)ncnc32)c1`: the max activity is 28.5%.
For `Cc1nc2c(OCCC3CCCCC3)cccn2c1N(C)C(=O)CCC1CCCC1`, the max activity was -22.5% [at 6 µM].
Next, `Cc1cnc(NC(=O)c2sc3ccccc3c2Cl)s1`: 35.5% [at 6 µM]; `C[C@H](CO)N1C[C@H](C)[C@H](CN(C)Cc2ccc(C(F)(F)F)cc2)Oc2ccc(NC(=O)Nc3ccc(F)cc3)cc2C1=O`: -29.9%; `C[C@@H]1CN([C@@H](C)CO)S(=O)(=O)c2ccc(C3=CCCC3)cc2O[C@H]1CN(C)C(=O)c1ccccc1`: 11.7% [at 0.1 µM].
On to `CCc1ccc2ncc(S(=O)(=O)c3ccc(C)c(C)c3)c(N3CCCC3)c2c1`, for which the max activity was 19.3% [at 0.38 µM].
As to `CCCC(=O)N1CCCC(c2cc(C(=O)Nc3ccccc3)no2)C1` (stereo not drawn), the max activity is -23.2% [at 0.05 µM].
Turning to `Cc1ccc(C(=O)NC2CCCCCCC2)c(Cl)c1`, the max activity is -18.7% [at 0.38 µM].
As for `O=C(CN1C(=O)c2ccccc2S1(=O)=O)c1ccc(F)cc1`, the max activity was 63.1%.
As to `Cc1ccc2nc(NC(=O)CCCC(=O)O)sc2c1`, the max activity was 12.5%.
Regarding `Oc1ccc(-c2csc(-c3cccnc3)n2)c(O)c1`, the max activity is -34.3%.
Consider `C[C@@H]1CN([C@H](C)CO)C(=O)c2cc(C#CCN(C)C)cnc2O[C@@H]1CN(C)C(=O)CN1CCOCC1`, for which the max activity is 12.9% [at 0.195 µM].
As to `Cc1ccc(C)c(S(=O)(=O)N(C(=O)c2ccncc2)c2ccc(OC(=O)c3ccncc3)cc2)c1`, the max activity was 13.7%.
Consider `C=CCN1CCN(C(=O)CCCc2ccccc2)CC1`, for which the max activity was 69.3% [at 12 µM].
With `Cc1ccc(C(=O)n2nc(-n3cccc3)c3c(C)cc(C)nc32)cc1`, the max activity is -22.4% [at 6 µM].
With `O=C(Nc1ccc(N2CCOCC2)cc1)c1cnccn1`, the max activity is -6.24% [at 3 µM].
As to `CC1(c2ccccc2Cl)NC(=O)N(CC(=O)N2CCc3ccccc32)C1=O` (stereo not drawn), the max activity is 40.9%.
Next, `Cc1ccc(-c2noc(-c3cccs3)n2)cc1`: 22.5% [at 12 µM]; `Cc1ccc(-c2cnn3c(N4CCOCC4)cc(C)nc23)cc1`: 35.7% [at 0.38 µM].
Turning to `Cc1ccc(C(=O)NCCc2cccs2)cc1`, the max activity was 37.3% [at 3 µM].
For the compound `CC(C)(C)C(=O)Nc1ccc(NC(=O)c2ccco2)nc1`, the max activity is 11.3% [at 0.38 µM].
For the compound `O=C(O)c1cccc(-c2noc(-c3cccc(Cl)c3)n2)c1`, the max activity is 9.55%.
The value for `Cc1csc(NC(=O)c2cnc3ccccc3n2)n1` was 87.3%; that for `O=C(NCCOc1ccccc1)[C@@H]1CCCN1C(=O)c1cccs1` was -12.7% [at 0.05 µM]; that for `NCC[C@H]1CC[C@H](NS(=O)(=O)Cc2ccccc2)[C@@H](CO)O1` was 24.3%.
In the case of `CCn1c(C)cc(C(=O)CN2C(=O)c3ccccc3S2(=O)=O)c1C`, the max activity is -18.9% [at 6 µM].
`Cc1ccc(Nc2nc(-c3ccccc3)cs2)nc1`: the max activity was -17.9% [at 0.05 µM].
With `C[C@H](CO)N1C[C@H](C)[C@H](CN(C)C(=O)Nc2ccc(F)cc2)OCCCC[C@H](C)Oc2ccc(NC(=O)C3CCCCC3)cc2C1=O`, the max activity was -10.8% [at 6 µM].
For the compound `CCCc1ccc(-c2ccc(F)c(N)c2)nc1`, the max activity was -20.7% [at 12 µM].
Take `Cc1c(NC(=O)c2cccc(NC(=O)COc3ccccc3C#N)c2)c(=O)n(-c2ccccc2)n1C`: the max activity was -14.7% [at 3 µM].
Turning to `COc1ccc(C(=O)Nc2nnc(-c3ccco3)s2)cc1`, the max activity is -21.3% [at 3 µM].
For the compound `COc1ccc(S(=O)(=O)Nc2ccc3c(c2)C(=O)N([C@@H](C)CO)C[C@@H](C)[C@H](CN(C)C(=O)Nc2cccc4ccccc24)OCCCC[C@H](C)O3)cc1`, the max activity was 35.8% [at 12 µM].
Take `COc1ccc(/C=C/C(=O)Nc2ccccc2C(=O)O)cc1OC`: the max activity is 13.2% [at 1.6 µM].
